Among all 290,000 compounds or so, about 490 (0.17%) were called active. This excerpt belongs to a sample that is enriched for actives. Values without a mark were called inactive. No stated cut-off is given here; in the data, active means inhibition above about 37%; inactive means the rest.

The nature of the experiment: DNA intercalator displacement agents – biochemical, FID fluorescence, artefact control for HCV NS3 helicase inhibitor project, primary screen (AID 1845).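 Further: 0% = vehicle and 100% = reference compound; higher means more ethidium bromide displaced from hairpin DNA.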 Conditions: DNA fluorescent intercalator displacement, at 7.9 µM, stronger effect = higher value.
As usually defined, the inhibition is the drop in the measured response relative to a control, in per cent. As to `CC(C)C[C@H]1CN=C(Nc2ccccc2)N1CC1CCCCC1`, the inhibition is 3.71%.

Take `Cc1cccc(-c2nc(CS(=O)CC(=O)NC(C)CCc3ccccc3)c(C)o2)c1` (stereo not given): the inhibition was -57.2%.

Turning to `CCC1CCCCN1CCCNC(=O)c1cc2c(Cl)nc3ccccc3c2s1` (stereo not given), the inhibition was 43.6% (active).

For `O=C(CCN1CCc2ccccc2C(O)(c2ccccc2)C1)c1ccc2c(c1)OCCO2` (stereo not given), the inhibition is 13.1%.

Turning to `Cc1cc(-c2nnc(CCC(=O)NC(c3ccccc3)c3ccccc3)o2)no1`, the inhibition was -7.1%.

Consider `CCC1CCCCN1CCCNC(=O)Cn1nc(-c2ccccc2)ccc1=O` (stereo not given), for which the inhibition was 0.11%.

Regarding `O=C(Cn1c(NCCO)nc2ccccc21)c1ccc(Cl)cc1Cl`, the inhibition was 8.95%.

For the compound `CCN(CC(=O)NCc1cccs1)C(=O)c1cccc(S(=O)(=O)Nc2ccccc2OC)c1`, the inhibition is -11.7%.

`COc1ccc(CC(=O)N/N=C(\C)c2ccccn2)cc1`: the inhibition is -6.95%.

Take `CC(=O)Nc1ccc(Nc2c3ccccc3nc3ccccc23)cc1`: the inhibition is 70.8% (active).

With `CC1CC(C)CN(S(=O)(=O)c2cccc3nonc23)C1` (stereo not given), the inhibition is -7.76%.

Take `Oc1c(Cl)cc(Cl)c(Cl)c1Cc1c(O)c(Cl)cc(Cl)c1Cl`: the inhibition was 42.8% (active).

For the compound `CC1CN(C(=O)CCC(=O)NCCCN2CCC(Cc3ccccc3)CC2)c2cc(Cl)ccc2O1` (stereo not given), the inhibition is 41.2% (active).

Turning to `Cn1c(=O)c2ccccc2n(CC(=O)Nc2ccc3c(c2)OCCO3)c1=O`, the inhibition was -7.1%.

For `Cc1cc(=O)[nH]c(Nc2cccc(Br)c2)n1`, the inhibition is -6.32%.

For `CCCCNC(=O)C1(O)c2ccccc2NC(=O)N1c1ccc(Cl)cc1` (stereo not given), the inhibition was -11.7%.

Take `Cc1cc(C)n(CCNS(=O)(=O)c2ccc(Cl)cc2)n1`: the inhibition was -8.78%.

Regarding `COc1ccccc1N1CCN(c2ncnc3sc(C)c(-c4ccccc4)c23)CC1`, the inhibition is -38.6%.

For the compound `CN(C)CCCn1c(SCc2ccc(Cl)cc2)nnc1-c1ccncc1`, the inhibition was 3.61%.

Turning to `O=C(O)CCCN1C(=O)C2C3c4ccccc4C(c4ccccc43)[C@@H]2C1=O` (stereo not given in full), the inhibition is -12.3%.

For `O=C(Nc1ccccc1)c1ccc2c(c1)OCCCO2`, the inhibition is -4.42%.

Consider `CCOC(=O)c1c(NC(=S)NC(=O)c2ccco2)sc2c1CCCC2`, for which the inhibition was 0.98%.

Regarding `Cc1nnc(SCC(=O)N2c3ccccc3C(C)(c3ccc(Cl)cc3)CC2(C)C)s1` (stereo not given), the inhibition was -27.2%.

With `CC(C)(C)c1ccc(/C=C/C(=O)NCCCn2ccnc2)cc1`, the inhibition was 4.7%.

With `O=CN1CCN(C(=O)c2ccc3c(c2)OCO3)CC1`, the inhibition is -1.4%.

As for `O=C(NCC(=O)N1CCN(c2ccccc2O)CC1)c1ccc2ccccc2c1`, the inhibition is -38.7%.

Turning to `Cc1cc(C)c2nc3nc(C)cc(C)c3c(N)c2c1`, the inhibition was 62.7% (active).

For `Cc1c2cnn(CC(=O)NCCCN3CC(C)CC(C)C3)c(=O)c2c(C)n1Cc1ccc(Cl)cc1` (stereo not given), the inhibition is 37.1% (active).

Turning to `CCC(C(=O)NCCC(C)C)N(Cc1ccccc1Cl)C(=O)c1snc(C(N)=O)c1N` (stereo not given), the inhibition is -29.9%.

For the compound `CCn1nnnc1SCC(=O)Nc1ccc(N(C)C)cc1`, the inhibition is -4.25%.

For the compound `CN1C(=O)/C(=C/c2ccc(C(=O)NC3CCCC3)cc2)Oc2ccccc21`, the inhibition is 1.1%.

On to `CCN(CC)CCCNC(=O)Cn1cnc2sc(C)c(S(=O)(=O)N3CCN(c4ncccn4)CC3)c2c1=O`, for which the inhibition was 26.1%.

As for `CCCCCCc1cc2cc(-c3nnc(-c4cccc(OC)c4)o3)c(=O)oc2cc1O`, the inhibition was 0.28%.

On to `C=CCN(Cc1nc(-c2cc(OC)c3c(c2)OCO3)oc1C)C1CCS(=O)(=O)C1` (stereo not given), for which the inhibition was -27.8%.

In the case of `Cc1ccc(-n2c(SCC(=O)NCCC3=CCCCC3)nc3n[nH]c(C)c3c2=N)cc1Cl`, the inhibition is -27.4%.

Turning to `CCCCCC1CC(COc2ccccc2)OC1=O` (stereo not given), the inhibition is -26.6%.

Consider `Cc1cccc(OCC(O)Cn2c(=N)n(CCN3CCOCC3)c3ccccc32)c1` (stereo not given), for which the inhibition is 18.2%.

Turning to `O=C(O)c1ccc2c(=O)n3c(nc2c1)/C(=C/c1ccc(Cl)c([N+](=O)[O-])c1)CC3`, the inhibition was -14.2%.

Take `O=C(c1ccc(Cn2cc([N+](=O)[O-])cn2)o1)N1CCCC1`: the inhibition was -4.09%.

As to `Cc1ccoc1C(=O)Nc1cccc(Oc2ccccc2)c1`, the inhibition was -5.38%.

As to `CC(C)c1ccc(Nc2nnc(SCC(=O)c3nnc(-c4ccccc4)o3)s2)cc1`, the inhibition was -16.9%.

As to `Cc1ccc2c(c1)N(CC(=O)N1CCC(O)CC1)C(=O)CO2`, the inhibition is -5.64%.

Take `COc1cccc(NC(=O)Cn2cnc3sc(C)c(S(=O)(=O)N4CCN(C)CC4)c3c2=O)c1`: the inhibition is 26.6%.

`CC(=O)c1ccc(NC(=O)c2sc3nc4n(c(=O)c3c2C)CCCCC4)cc1`: the inhibition was -25.9%.

With `CN1CCN(S(=O)(=O)c2cccc(C(=O)Nc3cccc(S(N)(=O)=O)c3)c2)CC1`, the inhibition was 12.4%.

For the compound `CC(=O)NC(CC(=O)Nc1nc(-c2ccccc2)c(C(C)=O)s1)c1ccccc1` (stereo not given), the inhibition was -16.9%.

Consider `CCN(C(=O)CN1C(=O)/C(=C/c2ccc(F)cc2)SC1=S)C1CCS(=O)(=O)C1` (stereo not given), for which the inhibition was -43.9%.

In the case of `CCc1ccc(-c2cc(C(=O)NN3CCN(C)CC3)c3ccccc3n2)cc1`, the inhibition is 16.5%.

As for `Cc1c(Cl)cccc1NC(=O)NCCCN1CCCC1=O`, the inhibition was -5.46%.

Turning to `N#C/C(=C\c1ccc(-c2cccc([N+](=O)[O-])c2)o1)C(=O)NCCN1CCOCC1`, the inhibition was 6.61%.

These data come from PubChem BioAssay AID1845 (The Scripps Research Institute Molecular Screening Center, 2009).
